The source of these data is PubChem BioAssay (NCI).

Test systems include MOLT-4 leukemia; SR leukemia; RPMI-8226 leukemia; OVCAR-5 ovarian; OVCAR-4 ovarian; SK-OV-3 ovarian; IGROV1 ovarian; OVCAR-3 ovarian; HS 578T breast; NCI/ADR-RES ovarian; T-47D breast; BT-549 breast; MDA-MB-435 melanoma; SW-620 colon; MCF7 breast; HCT-116 colon; KM12 colon.
Common to all, as to experiment: NCI-60 one-dose screen, 48 h (100 = growth as untreated, 0 = no growth, -100 = all killed)
A further test deals with OVCAR-8 ovarian. The following applies: 10 µM unless noted.
For another test, the system named is HCC-2998 colon. The settings on record: 10 µM unless noted.

SMILES strings stand for the structures. Several values for one entry are separate records, joined by “and”; a condition that tells them apart may be missing. Equal values may be shown once. About 83,000 compounds went through this panel and 20% of them were active in at least one assay; those are over-represented in the sample as a whole.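 Cells were grown in 96-well plates and exposed to the test compound at a single concentration for 48 hours; results are reported as percent growth, with values below 10 considered active.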 A number with no mark means an inactive call. Activity calls are given as the source filed them.

In the case of `COc1cc2c(cc1OC)[C@@H]1C(=O)c3ccc4c(c3O[C@@H]1CO2)C[C@H](C(C)C)O4`, the growth in the test on MOLT-4 leukemia (10 µM unless noted) was 37%; in the test on SR leukemia (10 µM unless noted), 9.36% (active); with RPMI-8226 leukemia (10 µM unless noted) it was -9.79% (active); with OVCAR-8 ovarian, 54.7%; with OVCAR-5 ovarian (10 µM unless noted), 93.7%; in the test on OVCAR-4 ovarian (10 µM unless noted), 42.3%. In addition, the growth is 75.9% in the test with SK-OV-3 ovarian (10 µM unless noted); 81.6% with IGROV1 ovarian (10 µM unless noted); 83.1% with OVCAR-3 ovarian (10 µM unless noted); 115% with HS 578T breast (10 µM unless noted); 34.9% with NCI/ADR-RES ovarian (10 µM unless noted); 33.2% with T-47D breast (10 µM unless noted). The growth is 44.8% in the test on BT-549 breast (10 µM unless noted); 51.4% in the test with MDA-MB-435 melanoma (10 µM unless noted); 84.7% in the test on SW-620 colon (10 µM unless noted); 46.3% with MCF7 breast (10 µM unless noted); 39.4% in the test with HCT-116 colon (10 µM unless noted); 76.1% in the test on HCC-2998 colon. The growth with KM12 colon (10 µM unless noted) is 65.6%.
For the compound `CN1CCN(c2ccc(Cl)cc2)CC1`, the growth was 75.6% with MOLT-4 leukemia (10 µM unless noted); 56.2% in the test with SR leukemia (10 µM unless noted); 110% in the test with RPMI-8226 leukemia (10 µM unless noted); 72.5% with OVCAR-8 ovarian; 80.5% in the test with OVCAR-5 ovarian (10 µM unless noted); 98.6% with OVCAR-4 ovarian (10 µM unless noted). For the same compound, the growth in the test on SK-OV-3 ovarian (10 µM unless noted) is 103%; in the test on IGROV1 ovarian (10 µM unless noted), 68%; in the test with OVCAR-3 ovarian (10 µM unless noted), 125%; in the test on HS 578T breast (10 µM unless noted), 101%; with NCI/ADR-RES ovarian (10 µM unless noted), 70.1%; with T-47D breast (10 µM unless noted), 90%. Further, the growth in the test with BT-549 breast (10 µM unless noted) is 83.2%; in the test on MDA-MB-435 melanoma (10 µM unless noted), 97.8%; with SW-620 colon (10 µM unless noted) it was 46.5%; with MCF7 breast (10 µM unless noted), 62.6%; in the test on HCT-116 colon (10 µM unless noted), 31.4%; in the test on HCC-2998 colon it was 105%. Further, in the test on KM12 colon (10 µM unless noted), the growth is 100%.
For `O=C(O)CCCc1ccc(N(CCCl)CCCl)cc1`, the growth is 73.4% and 35.5% in the test with MOLT-4 leukemia (10 µM); 6.72% (active) with MOLT-4 leukemia (75 µM); 44.8% and 19.5% with SR leukemia (10 µM); 5.82% (active) in the test with SR leukemia (75 µM); 84.4% and 90.7% with RPMI-8226 leukemia (10 µM); 7.4% (active) in the test on RPMI-8226 leukemia (75 µM). Also, the growth in the test with OVCAR-8 ovarian was 87.5%; in the test on OVCAR-5 ovarian (10 µM), 97.7% and 81.1%; in the test on OVCAR-5 ovarian (75 µM), 66.4%; in the test with OVCAR-4 ovarian (10 µM) it was 102% and 107%; with OVCAR-4 ovarian (75 µM) it was 83.2%; with SK-OV-3 ovarian (10 µM), 101% and 108%. The growth in the test on SK-OV-3 ovarian (75 µM) is 59.8%; in the test with IGROV1 ovarian (10 µM), 80.2%; in the test with IGROV1 ovarian (75 µM), 50.9%; in the test on OVCAR-3 ovarian (10 µM), 111% and 108%; with OVCAR-3 ovarian (75 µM), 18.9%; in the test on HS 578T breast (10 µM), 120% and 113%. Besides, the growth in the test with HS 578T breast (75 µM) is -4.49% (active); with NCI/ADR-RES ovarian (10 µM) it was 96.3% and 89%; in the test on NCI/ADR-RES ovarian (75 µM), 31%; with T-47D breast (10 µM) it was 87.2% and 74.8%; in the test with T-47D breast (75 µM), 27.3%; with BT-549 breast (10 µM), 86.7% and 96.5%. Further, the growth was 11.7% in the test on BT-549 breast (75 µM); 102% and 97.9% in the test with MDA-MB-435 melanoma (10 µM); 38.8% in the test with MDA-MB-435 melanoma (75 µM); 86.5% and 82.8% with SW-620 colon (10 µM); 51.3% with SW-620 colon (75 µM); 80.9% and 68.4% in the test with MCF7 breast (10 µM). In addition, the growth was 24.9% in the test on MCF7 breast (75 µM); 84.4% and 87% in the test on HCT-116 colon (10 µM); 32.1% with HCT-116 colon (75 µM); 105% and 98% in the test on KM12 colon (10 µM); 65.3% with KM12 colon (75 µM).
In the case of `CCCCS(=O)(=O)Cl`, the growth was 116% in the test with MOLT-4 leukemia (10 µM unless noted); 104% with SR leukemia (10 µM unless noted); 109% in the test on RPMI-8226 leukemia (10 µM unless noted); 105% in the test on OVCAR-8 ovarian; 104% in the test on OVCAR-5 ovarian (10 µM unless noted); 97.8% in the test with OVCAR-4 ovarian (10 µM unless noted). Besides, the growth with SK-OV-3 ovarian (10 µM unless noted) was 110%; in the test with IGROV1 ovarian (10 µM unless noted) it was 116%; with OVCAR-3 ovarian (10 µM unless noted), 120%; with HS 578T breast (10 µM unless noted), 102%; in the test on NCI/ADR-RES ovarian (10 µM unless noted) it was 107%; in the test with T-47D breast (10 µM unless noted), 100%. The growth is 104% in the test with BT-549 breast (10 µM unless noted); 108% in the test on MDA-MB-435 melanoma (10 µM unless noted); 112% in the test with SW-620 colon (10 µM unless noted); 97.7% in the test on MCF7 breast (10 µM unless noted); 97.6% with HCT-116 colon (10 µM unless noted); 124% with HCC-2998 colon. Besides, the growth in the test with KM12 colon (10 µM unless noted) was 114%.
Consider `CC[CH2][Sn]([Cl])([Cl])[CH2]CC.Oc1ccccc1C=NCCN=Cc1ccccc1O`, for which the growth in the test with MOLT-4 leukemia (10 µM unless noted) is 40.2% and 12.6%; in the test on SR leukemia (10 µM unless noted), 24.8% and 21.8%; with RPMI-8226 leukemia (10 µM unless noted), -24.1% (active) and -10.1% (active); in the test with OVCAR-8 ovarian, 87.8% and 72.5%; in the test with OVCAR-5 ovarian (10 µM unless noted), 97.1% and 84.2%; in the test on OVCAR-4 ovarian (10 µM unless noted) it was 69.6%. For the same compound, the growth was 109% and 92.2% in the test with SK-OV-3 ovarian (10 µM unless noted); 74.1% and 61.9% with IGROV1 ovarian (10 µM unless noted); 86.8% and 44.3% in the test on OVCAR-3 ovarian (10 µM unless noted); 77.7% and 48.6% in the test on HS 578T breast (10 µM unless noted); 90.7% and 91.1% with NCI/ADR-RES ovarian (10 µM unless noted); -86.4% (active) and -71% (active) in the test with T-47D breast (10 µM unless noted). Moreover, the growth in the test on BT-549 breast (10 µM unless noted) is 72.7% and 37.4%; in the test on MDA-MB-435 melanoma (10 µM unless noted), 71.8% and 50.1%; in the test on SW-620 colon (10 µM unless noted), 2.07% (active) and -59.7% (active); in the test with MCF7 breast (10 µM unless noted), 21.9% and 17.1%; in the test on HCT-116 colon (10 µM unless noted), 66.2% and 60.3%; with HCC-2998 colon, 66.5% and 52.5%. In addition, the growth in the test on KM12 colon (10 µM unless noted) is 88.4% and 79.7%.
Consider `O=[N+]([O-])c1cc(Cl)c(Cl)c([N+](=O)[O-])c1Cl`, for which the growth in the test with MOLT-4 leukemia (10 µM unless noted) is 13.3%; in the test on SR leukemia (10 µM unless noted) it was 11.2%; in the test on RPMI-8226 leukemia (10 µM unless noted) it was 29.7%; with OVCAR-8 ovarian, 38.9%; in the test with OVCAR-5 ovarian (10 µM unless noted), 107%; with OVCAR-4 ovarian (10 µM unless noted), 29.3%. The growth in the test on SK-OV-3 ovarian (10 µM unless noted) was 105%; in the test with IGROV1 ovarian (10 µM unless noted) it was 28.9%; in the test on OVCAR-3 ovarian (10 µM unless noted), 10%; in the test with HS 578T breast (10 µM unless noted), 106%; in the test on NCI/ADR-RES ovarian (10 µM unless noted), 80%; in the test with T-47D breast (10 µM unless noted) it was 0.463% (active). Besides, the growth in the test with BT-549 breast (10 µM unless noted) is 96.8%; in the test with MDA-MB-435 melanoma (10 µM unless noted), 89.3%; with SW-620 colon (10 µM unless noted) it was -61.9% (active); in the test with MCF7 breast (10 µM unless noted) it was 20.1%; in the test with HCT-116 colon (10 µM unless noted), -77.1% (active); in the test on HCC-2998 colon, 109%. Besides, the growth in the test on KM12 colon (10 µM unless noted) is 26%.
